JMJD2A Tudor: qHTS Assay for Inhibitors of JMJD2A-Tudor Domain; Lysine-specific demethylase 4A (Homo sapiens), O75164; AlphaScreen JMJD2A-Tudor / H3K4me3 peptide binding; Potency, µM (titrated, usually from 114 µM), for inactives: top-dose activity change, negative = inhibition, actives largely listed as inhibitors; actives 4.4% (n = 390,000); note: potency is the fitted concentration of half-maximal effect; % is set by controls: 0 for no effect and ±100 for the full control effect; nearly all actives have a fitted effect of over 50% in size
PLK1 PBD block: qHTS for Inhibitors of PLK1-PDB (polo-like kinase 1 - polo-box domain): Primary Screen. Serine/threonine-protein kinase PLK1 (Homo sapiens), P53350. Plk1 PBD binding of FITC phosphopeptide, fluorescence polarization. Potency, µM, for the others: max response, negative = inhibition, usual class: inhibitors. actives 2.8% (n = 360,000); note: potency is the fitted concentration of half-maximal effect; series mostly up to about 57 µM; % is set by controls: 0 for no effect and ±100 for the full control effect; nearly all actives have a fitted effect of over 65% in size
BAZ2B block: qHTS Assay for Inhibitors of BAZ2B; AlphaScreen BAZ2B-H3K14Ac peptide displacement; Potency, µM (top dose mostly 114 µM), for the others: at the top dose activity change, negative = inhibition, hits mostly inhibitors; actives 4.4% (n = 360,000); note: potency is the fitted concentration of half-maximal effect; % is set by controls: 0 for no effect and ±100 for the full control effect; nearly all actives have a fitted effect of over 60% in size
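Compounds, titrated to a top concentration of 110 uM, were incubated 30 min at room temperature with preformed BAZ2B/acetyl-K14 H3 peptide complex (50 nM each). Proximity signal was measured by AlphaScreen after 20 min with beads.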
G9a inh: qHTS Assay for Inhibitors of Histone Lysine Methyltransferase G9a; Histone-lysine N-methyltransferase EHMT2 (Homo sapiens), Q96KQ7; G9a H3K9 monomethylation, AlphaScreen, 2 h; Potency, µM (highest dose often 102 µM), for the others: top-dose activity, negative = inhibition, hits mostly inhibitors; actives 8.8% (n = 350,000); AID 504332, 2011; note: potency is the fitted concentration of half-maximal effect; % is set by controls: 0 for no effect and ±100 for the full control effect; nearly all actives have a fitted effect of over 75% in size
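Enzyme 20 nM + cpd, 15 min RT; add b-H3K9 pep 500 nM / SAM 20 uM; 2 h RT; anti-H3K9me1 Ab 0.5 ug/mL + SA donor / anti-rabbit acceptor beads 20 ug/mL each, 10 min; AlphaScreen read.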
HP1b chromo inh: HTS for Inhibitors of HP1-beta Chromodomain Interactions with Methylated Histone Tails; actives 0.56% (n = 390,000); AlphaScreen HP1-beta / biotin-H3K9me3 peptide binding; Chromobox protein homolog 1 (Homo sapiens), P83916; Potency, µM (titrated, usually from 114 µM), for inactives: at the highest dose activity change, negative = inhibition, most hits filed as inhibitors; AID 540317, 2011; note: potency is the fitted concentration of half-maximal effect; nearly all actives have a fitted effect of over 70% in size
Target sequence (P83916 whole entry, looked up): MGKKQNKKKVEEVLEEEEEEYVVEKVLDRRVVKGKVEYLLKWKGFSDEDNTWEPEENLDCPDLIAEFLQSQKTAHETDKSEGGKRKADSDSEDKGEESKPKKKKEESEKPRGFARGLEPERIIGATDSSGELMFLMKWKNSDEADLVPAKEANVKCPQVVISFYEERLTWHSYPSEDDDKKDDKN
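Compound inhibition of the preformed complex between 50 nM HP1-beta and 50 nM biotinylated H3K9me3 peptide was read by AlphaScreen. Buffer was PBS pH 7.4 with 0.01% Tween-20. Incubations ran 30 min at room temperature, with 10 ug/mL donor/acceptor beads.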
PI5P4Ka inh: qHTS for Inhibitors of phosphatidylinositol 5-phosphate 4-kinase (PI5P4K); AID 652105, 2013; actives 1.2% (n = 330,000); max response, %; PI5P4Kalpha enzyme, ADP-Glo luminescence, 60 min; hits give low values; Phosphatidylinositol 5-phosphate 4-kinase type-2 alpha (Homo sapiens), P48426; active = max response of -50% or lower; inconclusive = between -30% and -50%; inactive = -30% or higher; note: value at the top dose of about 77 µM; % is set by controls: 0 for no effect and ±100 for the full control effect
Target sequence (P48426 whole entry, looked up): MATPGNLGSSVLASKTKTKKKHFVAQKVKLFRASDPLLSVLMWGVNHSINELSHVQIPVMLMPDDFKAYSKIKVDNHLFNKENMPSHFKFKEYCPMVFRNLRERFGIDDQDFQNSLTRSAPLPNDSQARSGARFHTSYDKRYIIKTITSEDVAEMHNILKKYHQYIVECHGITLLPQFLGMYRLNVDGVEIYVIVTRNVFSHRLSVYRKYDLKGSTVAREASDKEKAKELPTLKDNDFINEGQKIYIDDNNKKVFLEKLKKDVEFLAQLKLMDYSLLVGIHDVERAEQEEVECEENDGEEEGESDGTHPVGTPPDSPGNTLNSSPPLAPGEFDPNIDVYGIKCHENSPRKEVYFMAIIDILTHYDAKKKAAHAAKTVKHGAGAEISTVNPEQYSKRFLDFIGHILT
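Reactions run in 0.038 M HEPES pH 7.4, 0.28 mM EGTA, 0.1% CHAPS and 5% DMSO, with PI5P4Kalpha, substrate, compound and 5 microM ATP final, one hour at room temperature. Readout is ADP-Glo luminescence.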
Active calls of the source: *; [ ] = remark or other dose. Most compounds without a hit are left out; they make up all but 12% or so of the library. Unless noted, calls come from the whole dose curve; as a rule, active = well fitted curve in the direction sought with a large enough effect; inconclusive = small, poorly fitted or top-dose-only effect, or another doubt; inactive = no such curve, though single readings can be large; an effect the other way counts as inactive or inconclusive.

`CCn1c(N)c(C(=O)NCc2cccnc2)sc1=S` gave JMJD2A Tudor -8%, PLK1 PBD block -27%, BAZ2B block -33%, G9a inh -5%[59 µM], HP1b chromo inh -8% and PI5P4Ka inh 9.
For Cc1ccc(/C=N/n2c(C3CCCCC3)n[nH]c2=S)s1 the results were JMJD2A Tudor -12%, PLK1 PBD block -19%, BAZ2B block -3%, G9a inh 8.9µM*, HP1b chromo inh 4% and PI5P4Ka inh -4.
Screening O=C(O)c1ccc(-n2c(-c3cc(C4CC4)[nH]n3)n[nH]c2=S)cc1 returned JMJD2A Tudor 20µM*, PLK1 PBD block -2%, BAZ2B block -10%, G9a inh 18µM*, HP1b chromo inh 44% and PI5P4Ka inh -7.
For COc1ccc(CC(=O)NCc2n[nH]c(=S)n2-c2cccc(C)c2)cc1 the results were JMJD2A Tudor 7.9µM*, PLK1 PBD block 1%, BAZ2B block 3%, G9a inh 11µM*, HP1b chromo inh 35% and PI5P4Ka inh 0.
`O=C(O)CCc1ccc(-c2ccc(Cl)cc2)n1Cc1ccco1` gave JMJD2A Tudor inconclusive, PLK1 PBD block -19%, BAZ2B block 50µM*, G9a inh inconclusive and HP1b chromo inh 6%.
For S=c1[nH]nc(CCc2ccccc2)n1-c1ccc(Cl)cc1 the results were JMJD2A Tudor inconclusive, PLK1 PBD block inconclusive, BAZ2B block -27%, G9a inh inconclusive, HP1b chromo inh -19% and PI5P4Ka inh -10.
`CC(OC(=O)c1cccc(-n2cnnn2)c1)C(=O)Nc1ccc(F)cc1` (centres undefined) gave JMJD2A Tudor -10%, PLK1 PBD block -6%, BAZ2B block -4%, G9a inh -5%[12.7 µM], HP1b chromo inh 38% and PI5P4Ka inh 4.
Screening Cc1ccc(S(=O)(=O)NCCC(=O)N2CCC(C)CC2)cc1 returned JMJD2A Tudor -11%, PLK1 PBD block 0%, BAZ2B block -6%, G9a inh 7%[59 µM], HP1b chromo inh 30% and PI5P4Ka inh -4.
FC(F)(F)c1cnc(/C=C/Nc2ccccc2Cl)c(Cl)c1 was read as JMJD2A Tudor -12%, PLK1 PBD block -17%, BAZ2B block -27%, G9a inh 107%[59 µM], HP1b chromo inh 25% and PI5P4Ka inh 18.
`Cc1ccc(S(=O)(=O)/N=C2\C=C(NS(=O)(=O)c3ccccc3)C(=O)c3ccccc32)c(C)c1` gave JMJD2A Tudor 22µM*, PLK1 PBD block 19µM*, HP1b chromo inh 22µM* and PI5P4Ka inh -10.
For Oc1[nH]c2ccccc2c1N=Nc1nncc2ccccc12 the results were JMJD2A Tudor -9%[11.4 µM], PLK1 PBD block inconclusive, BAZ2B block inconclusive, G9a inh 13µM*, HP1b chromo inh inconclusive and PI5P4Ka inh -10.
Screening Cn1c(SCC(=O)N2CC(=O)Nc3ccccc32)nc2ccccc2c1=O returned JMJD2A Tudor 6%, PLK1 PBD block -15%, BAZ2B block 9%, G9a inh 22%[12.7 µM], HP1b chromo inh 38% and PI5P4Ka inh -6.
`NC(=S)N=Nc1ccc(O)cc1` gave JMJD2A Tudor -26%, PLK1 PBD block 27µM*, HP1b chromo inh inconclusive and PI5P4Ka inh -11.
CCOc1ccc(S(=O)(=O)Nc2nc3ccccc3nc2Cl)cc1 was read as JMJD2A Tudor -2%, PLK1 PBD block -9%, BAZ2B block 0%, G9a inh 7%, HP1b chromo inh 53% and PI5P4Ka inh 1.
`COc1ccc(CN2CCN(c3ccccn3)CC2)c(OC)c1C` gave JMJD2A Tudor 56µM*, PLK1 PBD block -3%, BAZ2B block 50µM*, HP1b chromo inh inconclusive and PI5P4Ka inh 1.
CC1(C)CC(=O)C(C(C2=C(O)CC(C)(C)CC2=O)c2ccc(Cl)c([N+](=O)[O-])c2)C(=O)C1 (centres undefined) was read as JMJD2A Tudor -10%, PLK1 PBD block -11%, BAZ2B block -26%, G9a inh inconclusive, HP1b chromo inh 24% and PI5P4Ka inh -8.
For Cc1nc(-c2ccc(Cl)cc2)oc1COC(C)(C)C(=O)O the results were G9a inh -5%[12.7 µM].
Screening c1ccc(CNc2nc(NCc3ccccc3)c3sccc3n2)cc1 returned PLK1 PBD block -4% and PI5P4Ka inh inconclusive.
For COC(=O)Cn1c(C)c(/C=C/c2cc[n+](C)cc2)c2ccccc21 the results were JMJD2A Tudor inconclusive, PLK1 PBD block 51%, BAZ2B block inconclusive, G9a inh 40µM*, HP1b chromo inh inconclusive and PI5P4Ka inh -3.
`CCCOc1ccc(OCCSc2ncccn2)cc1` gave JMJD2A Tudor 68%, PLK1 PBD block 4%, BAZ2B block 79%, G9a inh 26%, HP1b chromo inh 123% and PI5P4Ka inh -2.
Screening Cc1cc(Nc2cc(F)ccc2C)nc(-n2nc(C)cc2C)n1 returned JMJD2A Tudor inconclusive, BAZ2B block -36%, G9a inh 32%[59 µM] and HP1b chromo inh 17%[57 µM].
Screening COc1ccc(-c2nc3ccccn3c2/N=C/c2ccc(OC)c(OC)c2)cc1O returned JMJD2A Tudor inconclusive, PLK1 PBD block -8%, BAZ2B block inconclusive, G9a inh inconclusive, HP1b chromo inh inconclusive and PI5P4Ka inh -9.
Screening COc1ccc(CN2C(=O)CN=C2Nc2cccc(C)c2C)cc1 returned JMJD2A Tudor -23%, PLK1 PBD block -2%, BAZ2B block inconclusive, G9a inh 56µM*, HP1b chromo inh 24% and PI5P4Ka inh -3.
CN1CCn2cnc(C(=O)Nc3ccc(Cl)cc3)c2C1=O was read as PLK1 PBD block -1% and PI5P4Ka inh -11.
Screening CC(OC(=O)C1=COCCO1)C(=O)Nc1ncc(Cl)cc1Cl (centres undefined) returned JMJD2A Tudor 8%, PLK1 PBD block 6%, BAZ2B block -3%, G9a inh -49%, HP1b chromo inh 39% and PI5P4Ka inh -5.

Source: PubChem BioAssay (National Center for Advancing Translational Sciences (NCATS))
